We go through 84 compounds from PubChem BioAssay AID504707 (The Scripps Research Institute Molecular Screening Center, 2011).

In all, about 340,000 compounds went through this assay and about 280 (0.082%) were called active. Many of the other results were omitted from the sample, so actives are more common in it than they were. Values without a mark were called inactive.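 Rule for the calls: active = percent activation above the mean of all tested compounds plus 3 SD (cut at about 19% in these data); inactive = the rest.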

This experiment has as its target cAMP-dependent protein kinase type I-alpha regulatory subunit (Bos taurus) + cAMP-dependent protein kinase catalytic subunit beta (Mus musculus) (UniProt P00514+P68181). Description: compounds dissociating PKAc from R1A subunit – biochemical, fluorescence polarization, Cy5-IP20, bovine R1A, mouse PKAc, primary screen (AID 504707).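 Note: higher means more PKAc released from R1A so a rise in polarization.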 The note with it: PKA-R1A dissociation, at 11.4 µM, active compounds read high, scaled: DMSO 0%, 113 µM cGMP 100%.
Turning to `CC(C)CC1C(=O)N(Cc2cn(CC3CCCCC3)nn2)CCS(=O)(=O)N1Cc1ccc(-c2ccc(Cl)cc2)cc1` (centres undefined), the activation is -4.01%.
`CCCCN=C(N)/C(C(=O)OCC)=C(\O)c1ccc(OC)cc1`: the activation was -0.11%.
For `Cc1cccn2c(=O)c3cc(C(=O)NCCN4CCOCC4)c(=N)n(Cc4cccnc4)c3nc12`, the activation was 5.89%.
Regarding `O=S(=O)(c1ccc(Cl)s1)N1CCC2(CC1)OCCO2`, the activation was -0.53%.
To `Cc1cccc(N(CC(=O)N2CCCC2)S(C)(=O)=O)c1C` belongs -6.73%.
As for `CCc1ccc(OC(C)C(=O)Nc2ccc(S(=O)(=O)Nc3cc(C)on3)cc2)cc1` (centres undefined), the activation was -6.6%.
Take `Cc1noc(C)c1S(=O)(=O)N(C)C[C@H]1OCCCC[C@@H](C)Oc2ccc(NC(=O)CCCN(C)C)cc2C(=O)N([C@H](C)CO)C[C@@H]1C`: the activation is -9.82%.
`CSCCC1NC(=O)N(CC(=O)Nc2cccc(S(=O)(=O)N3CCCCCC3)c2)C1=O` (centres undefined): the activation is 4.33%.
In the case of `C[C@H]1CN(c2ccc(Br)cc2)C(=O)[C@@H]1CC(=O)Nc1ccc(Br)cc1`, the activation is -2.37%.
As for `CC1(c2cccc(N)c2)OCCO1`, the activation was -5.54%.
Consider `Cc1ccc(CCNC(=O)c2ccc3nc4ccccc4c(=O)n3c2)cc1`, for which the activation was 1.64%.
Under `CC1CCC2(CC1)NC(=O)N(CC(=O)NCc1ccco1)C2=O` (centres undefined) stands -3.37%; under `CC(C)c1cc(C(=O)N(C)C2CCCN(Cc3ccccc3F)C2)n(C)n1` (centres undefined), -3.3%; under `COc1cc(Br)c(-c2sc(Nc3ccccc3)n[n+]2-c2ccccc2)cc1OC`, -4.44%.
Take `O=C(NCc1nnnn1-c1ccc(Cl)cc1)c1ccc2c(c1)OCO2`: the activation was 4.42%.
In the case of `COc1ccc(C(CNC(=O)CSc2ccccc2)N2CCOCC2)cc1` (centres undefined), the activation is -7.96%.
Under `COc1ccc(CN2C(=O)C(CC(=O)NCCCCc3ccccc3)CC(C(=O)N3CCOCC3)=C2C)cc1` (centres undefined) stands -0.11%.
In the case of `COn1c(=O)c(=O)n(OC)c2ccccc21`, the activation was -14.3%.
On to `CCOc1ccc(NC(=O)CN(C)C(=O)Cn2c(=O)cnc3ccccc32)cc1OCC`, for which the activation was -7.12%.
Regarding `Cc1ccc2nsnc2c1NC(=O)c1ccccc1[N+](=O)[O-]`, the activation was -6.39%.
With `CC1CN(C(=O)c2cccc(NS(=O)(=O)c3ccc(Br)cc3)c2)CC(C)O1` (centres undefined), the activation was -7.05%.
In the case of `O=C(Nc1cccc(C(=O)O)c1)/C(=C\c1ccccc1)NC(=O)c1ccc(Br)o1`, the activation is 3.24%.
Consider `COCCCN1C(=O)C(CC(=O)NCc2cccs2)CC(C(=O)N2CCOCC2)=C1C` (centres undefined), for which the activation was -6.5%.
With `Cc1ccc(NC(=O)Cn2sc3ccccc3c2=O)cc1`, the activation was 8.53%.
In the case of `Cc1cccc(NS(=O)(=O)c2cc(Cl)ccc2Cl)n1`, the activation was -4.38%.
For `CCN1CCN(CCNC(=O)c2ccc3c(c2)NC(=O)/C(=C\c2cccc(Cl)c2)S3)CC1`, the activation is -8.75%.
Regarding `CC1CC(NC(=S)N(C)C)CC(C)(C)C1` (centres undefined), the activation was 7.75%.
Under `O=C(COc1ccc(Br)cc1)OCC(=O)c1ccc[nH]1` stands -8.33%.
On to `Cc1ccc(C(=O)O)cc1-c1ccc(/C=C2\SC(=O)N(CC(=O)Nc3ccc4c(c3)OCO4)C2=O)o1`, for which the activation was 0.69%.
For the compound `Cc1cccc(C(=O)OCC(=O)Nc2sccc2C(N)=O)c1C`, the activation is 3.56%.
`Cc1ccccc1OS(=O)(=O)c1cccc([N+](=O)[O-])c1`: the activation was 15.6%.
On to `O=C(Nc1ccc2c(c1)[C@@H]1C[C@@H](CC(=O)N3CCCCC3)O[C@@H](CO)[C@@H]1O2)NC1CCCCC1`, for which the activation was 19.6% (active).
Regarding `CCOc1ccc(CCNC(=O)COC(=O)c2ccc(C)c(S(=O)(=O)N3CCOCC3)c2)cc1OCC`, the activation was -10.3%.
For `O[C@@H]1C[C@H](c2ccccc2)N(Cc2cccs2)C[C@H]1n1cc(C2CC2)nn1`, the activation was 8.01%.
Consider `COCCNC(=O)CSc1nc(N)c(NC(=O)c2ccco2)c(=O)[nH]1`, for which the activation was 5.93%.
Turning to `CCN(CC)C(=O)C1=C(C)N(Cc2ccc(C(C)(C)C)cc2)C(=O)C(CC(=O)NCc2cccc3ccccc23)C1` (centres undefined), the activation was -15.8%.
As for `O=C(C[C@H]1C[C@@H]2c3cc(NC(=O)C4CCC4)ccc3O[C@@H]2[C@H](CO)O1)NC1CCCCC1`, the activation was -5.02%.
To `CCc1nc2c(=O)[nH]cnc2o1` belongs 12.2%.
Take `CCOc1ccc(C2NC(=S)NC3=C2CCc2ccccc23)cc1` (centres undefined): the activation is -2.38%.
`NS(=O)(=O)c1ccc(CNC(=O)c2cc(S(=O)(=O)N3CCOCC3)ccc2N2CCCC2)cc1`: the activation is -1.96%.
Consider `CCC(C)C1(C2CCCC2)NC(=O)NC1=O` (centres undefined), for which the activation is -4.54%.
Under `O=C(CNC(=O)N1CC(=O)Nc2ccccc21)Nc1ccc(Br)cc1F` stands -0.99%.
On to `O=C(COC(=O)c1cccc(Cl)c1Cl)NC1CCCCCC1`, for which the activation is -4.58%.
Turning to `O=C(CN1C(=O)NC2(CCc3ccccc32)C1=O)NC1CCCCC1` (centres undefined), the activation is -0.6%.
Take `Cc1onc(-c2ccccc2)c1-c1nnc(COC(=O)c2ccc(N(C)C)cc2)o1`: the activation was 11.8%.
With `COCCn1c(SCC(=O)Nc2ccc(F)cc2F)nc2c(c1=O)SCC2`, the activation was -3.58%.
On to `Cc1ccc(-c2ccc(CN3C(C(C)C)C(=O)N(Cc4cn(CCC5OCCO5)nn4)CCS3(=O)=O)cc2)cc1` (centres undefined), for which the activation was -8.79%.
Regarding `COc1ccc(C=C2CCC3C(CCCC34OCCO4)C2=O)cc1` (centres undefined), the activation is -11.2%.
In the case of `CC(C)CCC(=O)Nc1cc(S(=O)(=O)N2CCOCC2)ccc1N1CCCC1`, the activation was -1.93%.
Consider `Cc1ccc([C@H]2C[C@H](O)[C@@H](n3cc(COC(=O)c4ccccc4)nn3)CN2CC2CCCCC2)cc1`, for which the activation is -14.8%.
For the compound `Cc1ccc(S(=O)(=O)/N=C2\C=C(NS(=O)(=O)c3ccc(C)cc3)C(=O)c3ccccc32)cc1`, the activation is -6.85%.
As for `Cc1cccc(S(=O)(=O)N(C)C[C@H]2OCc3cnnn3CCCC(=O)N([C@@H](C)CO)C[C@H]2C)c1`, the activation is 7.92%.
With `Cc1ccc(C=O)c([B-](F)(F)F)c1`, the activation was -6.39%.
Under `CCN(C(=O)C1CCCN(c2nc(-c3ccc(OC)cc3)no2)C1)c1ccc(OC)cc1` (centres undefined) stands -6.29%; under `COc1cc2ccc(C(C)=O)c(O)c2cc1OC`, 4.58%.
Regarding `CCc1ccccc1OCC(=O)Nc1nnc(C2CC2)s1`, the activation is 8.59%.
For `CCOC(=O)C1CCN(C(=O)c2ccc3c(=O)n4nc(Nc5ccccc5CC)sc4nc3c2)CC1`, the activation is -0.99%.
Under `COc1ccc(NS(=O)(=O)c2ccc(NC(=O)c3ccc(N(C)S(C)(=O)=O)cc3)cc2)cc1` stands 9.45%.
On to `CCCC(=O)Nc1ncnc2c1ncn2[C@@H]1O[C@@H]2OP(=O)(O)OC[C@H]2[C@H]1OC(=O)CCC`, for which the activation was 49.2% (active).
To `O=C(c1ccc(N2CCCC2=O)cc1)N1CCN(c2ccc(C(F)(F)F)cc2[N+](=O)[O-])CC1` belongs 0.5%.
In the case of `COc1ccc(CNc2nnnn2C)cc1`, the activation was 19.2% (active).
Under `CCc1nnc(NC(=O)c2ccco2)s1` stands -1.79%.
To `CCOC(=O)c1nc(-c2ccc3c(c2)OCO3)[nH]c1C` belongs -2.48%; to `O=Cc1cn(CCOc2ccc(F)cc2)c2ccccc12`, 1.87%.
Turning to `NC1=CC(=O)C(=O)c2cccnc21`, the activation was 0.52%.
For `C[C@H]1CN([C@@H](C)CO)C(=O)CCCn2cc(nn2)CO[C@@H]1CN(C)S(=O)(=O)c1ccc(-n2cccn2)cc1`, the activation is 4.21%.
For `CCCc1ccc(S(=O)(=O)N2CCN(C(=O)c3cc(C)on3)CC2)cc1`, the activation is 8.59%.
Regarding `C[C@H](CO)N1C[C@H](C)[C@@H](CN(C)Cc2ccc3c(c2)OCO3)OCc2cnnn2CCCC1=O`, the activation is -8.89%.
To `CC(=O)Nc1ccc(SCC(=O)NC(=O)c2ccc(Cl)cc2)cc1` belongs 2.13%.
Take `C[C@@H]1CN([C@@H](C)CO)S(=O)(=O)c2ccc(-c3ccc(C(=O)N(C)C)cc3)cc2O[C@@H]1CN(C)Cc1ccccc1C(=O)O`: the activation is -3.75%.
As to `CCOC(=O)C1CCCN(S(=O)(=O)c2ccc3c(c2)C(C)(C)C(=O)N3C)C1` (centres undefined), the activation was -3.23%.
For the compound `CCOc1cc(C(=O)Nc2c(C)ccc3nsnc23)cc(OCC)c1OCC`, the activation is 19.5% (active).
With `C[C@H]1CN([C@@H](C)CO)C(=O)CCCn2nncc2CO[C@@H]1CN(C)S(=O)(=O)c1cccc(C#N)c1`, the activation is -0.38%.
As to `CCn1c(SCC(=O)N(C)C2CCS(=O)(=O)C2)nnc1-c1cccs1` (centres undefined), the activation was 0.15%.
Take `COc1ccc(S(=O)(=O)N2CCC(C(=O)NCCC(=O)NCCc3cccc(F)c3)CC2)cc1`: the activation is -4.12%.
For `COC(=O)[C@H]1Cc2cnoc2C[C@]1(C)C(=O)O`, the activation was 4.79%.
Turning to `C[C@H]1CN([C@@H](C)CO)C(=O)c2cc(-c3ccccc3F)cnc2O[C@H]1CN(C)C(=O)C1CCOCC1`, the activation was -7.74%.
On to `CNC(=O)C[C@H]1C(=O)N(c2ccc(OC)cc2)C[C@@H]1Cc1ccccc1`, for which the activation is -2.17%.
Under `CSc1ncnc2c1ncn2CCCNCc1ccco1` stands -1.79%; under `CCC(=O)N1CCc2cc(S(=O)(=O)CCC(=O)N3CCN(c4ccccc4F)CC3)ccc21`, 2.69%.
As for `CCCCCC(=O)N1C[C@H](O)[C@@H](n2cc(COC(=O)c3ccccc3)nn2)C[C@@H]1c1ccc(C)cc1`, the activation is 1.28%.
On to `O=C1[C@H]2[C@@H](c3ccc(C(F)(F)F)cc3)N[C@]3(CCCN(Cc4ccc(Br)cc4)C3=O)[C@H]2C(=O)N1Cc1ccccc1`, for which the activation was -1.26%.
Consider `COc1cccc(NC(=O)Nc2ccc(F)cc2)c1`, for which the activation was 9.12%.
In the case of `Cc1ccnc(SC2CC(=O)N(c3ccccc3)C2=O)n1` (centres undefined), the activation was 8.38%.
